# Screening data: PubChem BioAssay, National Center for Advancing Translational Sciences (NCATS)
# Shiga inhibitor: A qHTS for Small Molecule Inhibitors of Shiga Toxin; Vero cells, Shiga toxin protein synthesis inhibition reporter; inhibition, % at 38.7 µM; actives 9.2% (n = 290,000); AID 2315, 2010; in the data active = inhibition mostly above about 28%, no sharp cut-off; inactive = mostly below about 43%; also: 0% is about no effect
# Tb PYK inh: qHTS of Trypanosoma Brucei Inhibitors; pyruvate kinase (Trypanosoma brucei), Q57TT1; Potency, µM (series often up to 76.8 µM), inactives show top-dose activity, negative = inhibition, hits mostly inhibitors; actives 0.12% (n = 410,000); AID 624173, 2012; TbPYK enzyme, Kinase-Glo Plus ATP luminescence, 45 min; also: potency is read from the fitted curve at half-maximal effect; % is scaled to controls: 0 for no effect and ±100 for the full control effect; nearly all actives have a fitted effect of over 50% in size
#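 Activity of T. brucei pyruvate kinase was followed by Kinase-Glo Plus luminescence after the enzyme reacted 45 min at room temperature with 130 uM ADP (final) and substrate. Test compounds were added before ADP at multiple concentrations.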
# LmPK inh: qHTS Assay for Inhibitors of Leishmania Mexicana Pyruvate Kinase (LmPK) | purified LmPK, Kinase-Glo ATP luminescence, 1 h | Potency, µM (series often up to 57.5 µM), for the others: at the highest dose activity change, negative = inhibition, actives largely listed as inhibitors | actives 0.37% (n = 290,000); also: potency is read from the fitted curve at half-maximal effect; % is scaled to controls: 0 for no effect and ±100 for the full control effect
#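 Kinase-Glo luminescence read after 1 h RT reaction of 0.1 nM LmPK with 0.5 mM PEP and 0.1 mM ADP. Activity scaled between uninhibited and enzyme-free controls.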
# FBPA Giardia inh: qHTS Assay for Inhibitors of Fructose-1,6-bisphosphate Aldolase from Giardia Lamblia | A8B2U2 | purified Giardia FBPA | Potency, µM (top dose mostly 59.6 µM), for inactives: top-dose activity, negative = inhibition, actives largely listed as inhibitors | actives 0.71% (n = 290,000); also: potency is read from the fitted curve at half-maximal effect; % is scaled to controls: 0 for no effect and ±100 for the full control effect; nearly all actives have a fitted effect of over 55% in size
# Target sequence (A8B2U2 whole entry, looked up): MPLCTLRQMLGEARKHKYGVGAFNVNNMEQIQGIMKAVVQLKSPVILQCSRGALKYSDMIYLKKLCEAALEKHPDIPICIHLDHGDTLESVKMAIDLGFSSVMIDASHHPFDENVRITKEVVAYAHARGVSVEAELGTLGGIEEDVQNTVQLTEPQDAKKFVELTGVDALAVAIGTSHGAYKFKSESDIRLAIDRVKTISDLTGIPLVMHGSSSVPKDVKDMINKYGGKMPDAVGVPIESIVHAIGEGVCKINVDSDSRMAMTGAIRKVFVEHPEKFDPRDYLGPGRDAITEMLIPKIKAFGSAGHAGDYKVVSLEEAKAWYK
#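 40 nM FBPA preincubated 10 min at RT with compound (up to 57.5 uM final), then substrate plus GAPDH/TPI/NAD/arsenate coupling and diaphorase/resazurin added. Fluorescence read after 20 min at RT, 525/598 nm.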
# Cycloheximide cs: Cycloheximide Counterscreen for Small Molecule Inhibitors of Shiga Toxin; AID 2314, 2010; max response, %; cell reporter, cycloheximide protein synthesis inhibition counterscreen; actives 12% (n = 300,000); in the data active = max response mostly above about 13%, no sharp cut-off; inactive = mostly below about 14%; also: read at 38.3 µM for the half of the compounds with a filed dose; 0% is about no effect
# RE007 growth inh: qHTS Assay for Inhibitors of the HIV-1 protein Vpr | actives 0.21% (n = 360,000) | AID 651644, 2012 | S. pombe RE007 Vpr strain, BacTiter-Glo ATP luminescence, 24 h | Potency, µM (doses to about 92.2 µM), for the others: at the top dose activity change, negative = less growth, hits mostly inhibitors; active = well fitted falling curve with a large enough effect; inconclusive = small, poorly fitted or top-dose-only effect; inactive = no such curve, though single readings can be large or run the other way; also: potency is read from the fitted curve at half-maximal effect; % is scaled to controls: 0 for no effect and ±100 for the full control effect; nearly all actives have a fitted effect of over 50% in size
#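 Fission yeast RE007 carrying one integrated HIV-1 vpr copy, seeded at OD 0.01 in PMG+AL medium with 23 nL pinned compound. Grown 24 h at 30 degrees; viability read by BacTiter-Glo luminescence after 5 min.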
# The depositor's hits bear a star; ? = inconclusive; . = no result given; + = active, no number; [ ] = dose if it differs, or a comment. Only a selection was taken, and hits are over-represented in it overall. Unless noted, calls follow the shape of the dose curve; as a rule, active = well fitted curve in the direction sought with a large enough effect; inconclusive = small, poorly fitted or top-dose-only effect, or another doubt; inactive = no such curve, though single readings can be large; an effect the other way counts as inactive or inconclusive.
SMILES,Shiga inhibitor,Tb PYK inh,LmPK inh,FBPA Giardia inh,Cycloheximide cs,RE007 growth inh
COc1cccc(-c2oc3c(c2-c2ccc(OC)nc2)C(O)CCC3)c1 (configuration not stated),.,-1%,.,.,.,-7%
Cc1ccc(C(=O)NCc2ccc3c(c2)OCO3)o1,.,-2%,-2%,-4%,2,7%
Brc1ccc(-c2cnc(-c3cccs3)o2)cc1,92*,9%,-5%,-4%,36*,?
Cc1ccn2c(NC3CCCC3)c(-c3cccs3)nc2c1,28*,-26%,-12%,?,23*,-9%
O=C(COC(=O)C1=COCCO1)Nc1ccccc1OC(F)F,20,1%,-1%,0%,5,4%
O=[N+]([O-])c1cccc(-c2ncc3ccccn23)c1,68*,-2%,1%,-4%,31*,-18%
COc1ccc(NS(=O)CCCc2ccccc2)cc1 (configuration not stated),.,-7%,.,.,.,-23%
Cc1ccc(S(=O)(=O)c2nc(-c3ccccc3Cl)oc2N(C)C)cc1,86*,-4%,-10%,.,57*,-18%
O=C(OC1CC2CC1[C@H]1CCCCN1C2=O)N1CCN(S(=O)(=O)c2ccccc2)CC1 (some centres not stated),.,-4%,.,.,.,4%
CC1=NN(c2ccc(C(=O)O)cc2)C(=O)/C1=C\c1ccc(OC(=O)c2cccs2)cc1,39,?,-12%,-25%,16*,-9%
COc1cccc(Cn2c(=O)c(CCc3ccccc3)nc3cnc(N4CCN(C)CC4)nc32)c1,.,.,.,-4%,.,.
Cc1[nH]c(=O)[nH]c(=O)c1S(=O)(=O)Nc1cccc(C(F)(F)F)c1,22,10%,0%,10%,11,-2%
Cc1csc2c(N3CCCCC3)ncnc12,44,-2%,0%,5%,30*,-17%
CNC(C)C#Cc1ccc2oc3cc(C)c(C)cc3c(=O)c2c1 (configuration not stated),.,1%,.,.,.,-24%
C[C@H](CO)N1C[C@H](C)[C@H](CN(C)C(=O)c2ccccc2)OCc2ccccc2-c2c(n(C)c3ccccc23)C1=O,.,3%,.,.,.,2%
O=C(/C=C/c1ccc(-c2ccccc2)o1)c1ccccc1,72*,-1%,-20%,-25%,74*,-1%
O=c1cnnc(N/N=C/c2c[nH]c3ccccc23)[nH]1,13,2%,1%,-11%,-2,-17%
C=CC1=C2C=C(C3CC3)N(C3CCCC3)C=C2C(=O)C(C)(OC(=O)c2ccco2)C1=O (configuration not stated),.,.,-2%[11.5 µM],?,.,.
CC(C)c1cc(-c2nc(-c3cccc(Cl)c3)no2)n[nH]1,.,3%,.,.,.,.
COC(=O)c1ccccc1OC(=O)c1cc2ccccc2oc1=O,52*,-1%,-8%,-4%,29*,13%
COc1ccc(NC(=O)CCOc2ccccc2)cc1,117*,-14%,-2%,0%,65*,-11%
CC1(C)Oc2ccc(C(=O)NNC(=O)Nc3ccccc3)cc2NC1=O,-9,-10%,0%,.,-2,-14%
CC(=NNC(=O)c1cc(C)nc2ccccc12)c1ccc(N2CCOCC2)cc1,.,7%,.,.,.,-1%
Cc1ccc2[nH]c3c(N4CCN(Cc5ccccc5)CC4)ncnc3c2c1,20,5%,7%,-1%,9,-24%
Cc1ccc(/C=N/NC(=O)c2c[nH]c3ccccc23)s1,77*,5%,0%,.,30*,8%
SMILES,Shiga inhibitor,Tb PYK inh,LmPK inh,FBPA Giardia inh,Cycloheximide cs,RE007 growth inh
O=C(CNc1ccc2ccccc2c1)N/N=C/c1ccncc1,-7,-9%,7%,-19%,2,-15%
CC(=C/c1ccc(C(C)C)cc1)/C=N/NC(=O)Cn1nnnc1N,23,1%,1%,1%,13,-3%
C=CCn1c(C)cc(C(=O)Cn2nc(C(=O)O)c3ccccc3c2=O)c1C,56*,-2%,2%,-4%,32*,-11%
FC(F)Oc1ccc(/C=N/N2CCCCC2)c(OC(F)F)c1,79*,.,1%,-3%,32*,.
Cc1ccc(C)n1-n1cnc2sc(-c3ccccc3)cc2c1=O,19,0%,1%,-6%,14*,-19%
CCc1ccc(-n2c(C)cc(/C=N/NC(=O)c3ccncc3)c2C)cc1,10,3%,-2%,-24%,7,-6%
O=C(Nc1ccc(OC(=O)c2cccs2)cc1)c1ccco1,54*,0%,?,2%,45*,-15%
Cc1cnc2c(c1SCC(=O)Nc1ccc(F)cc1F)c(=O)n(C)c(=O)n2C,.,2%,.,.,.,.
Clc1ccccc1Nc1nc(-c2cccnc2)cs1,50*,-7%,-26%,-11%,41*,-6%
Cc1ccc(Nc2ncnc3ccccc23)cc1,119*,2%,-6%,?,62*,3%
COc1cccc(CNCc2cccc(OC)c2O)c1O,.,-12%,.,.,.,-6%
CSc1nc2ccc3nc(NC(=O)c4cccs4)sc3c2s1,51*,-3%,5%,6%,43*,7%
CN(Cc1nnc(-c2ccc(F)cc2)o1)c1ccccc1,71*,1%,-7%,.,32*,-2%
O=C(/C(=C(\[O-])c1ccccc1)[n+]1ccc2ccccc2c1)c1ccccc1,+,-3%,0%,?,26*,?
CC(C)C(=O)Nc1nc2cc3c(cc2s1)OCCO3,93*,1%,-8%,-1%,55*,3%
O=C(N/N=C\c1cccnc1)c1ccccc1O,33*,-3%,-1%,-4%,23*,-12%
COc1cccc([C@@H]2Oc3ccc(Br)cc3C(=O)[C@H]2OC(=O)N[C@H]2CCCc3ccccc32)c1,.,.,.,2%,.,.
Cc1ccc(-c2cn3cccc(C)c3n2)cc1,51*,1%,25µM*,-2%,33*,-24%
Cc1ccc(C=C(C#N)C(=O)c2ccccc2)cc1,.,-9%,.,.,.,2%[18.4 µM]
CS/C(Nc1cc(Cl)ccc1Cl)=C(/C#N)C(=O)c1ccco1,25,32µM*,22µM*,-10%,13,-16%
N/C(=N\N=C/c1ccc(F)cc1)N/N=C\c1ccc(F)cc1,22,-4%,2%,-26%,11*,5%
CN(C)c1ccc(C(=O)NN2C(=O)c3ccccc3C2=O)cc1,43,-11%,-2%,8%,15*,16%
CCc1nc2ccc(C(=O)N3CCN(C)CC3)cn2c1N(C)CCC(C)C,.,-2%,.,.,.,-11%[18.4 µM]
Cc1cc(NC(=O)c2ccc(N3CCCC3)c([N+](=O)[O-])c2)no1,23,-7%,-2%,1%,20*,-10%
COc1ccc(O)c(C(=O)CC(=O)c2ccccc2C)c1,76*,3%,5%,-5%,58*,?
